What all share (experiment): DAPPL (digital affinity profiling via proximity ligation, sequencing); 10 mM Tris-HCl pH 7.5, 50 mM NaCl, 1 mM DTT, 4% glycerol, room temperature, 30 min; GST-TFs on glutathione beads, 16-mer random dsDNA library, 0.1% formaldehyde crosslink after washing; high values mean tight binding
In one assay the target is T1, FEV (Homo sapiens, UniProt Q99581 1-238).
T1 sequence: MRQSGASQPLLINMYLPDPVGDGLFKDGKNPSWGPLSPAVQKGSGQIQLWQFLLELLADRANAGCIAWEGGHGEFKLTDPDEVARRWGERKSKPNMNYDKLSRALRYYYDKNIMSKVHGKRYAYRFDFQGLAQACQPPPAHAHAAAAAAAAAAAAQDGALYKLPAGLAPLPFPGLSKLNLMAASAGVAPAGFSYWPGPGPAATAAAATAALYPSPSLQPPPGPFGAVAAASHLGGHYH
The settings on record: protein: recombinant; tags: N-terminal GST; dsDNA, one strand shown. Summed up:
(§1)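 Human transcription factors were made in yeast as GST fusions, captured on glutathione beads and barcoded with DNA. With a tag-only sample included, the pool was incubated with 200 nmole of a random double-stranded 16-mer DNA library in Tris/NaCl/DTT/glycerol buffer at room temperature for 30 min, then crosslinked with 0.1% formaldehyde after washing, ligated by proximity, amplified and sequenced. For binding signal, each hexamer's read frequency for a factor is divided by its frequency for the tag-only sample.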

The target of a further assay is ETV5 (Homo sapiens, UniProt P41161 1-510). The settings on record: protein: recombinant; tags: N-terminal GST; dsDNA, one strand shown. An outline of the steps:
as §1

The next assay deals with HSF1 (Homo sapiens, UniProt Q00613 1-529). Conditions: protein: recombinant; tags: N-terminal GST; chain copies: 3; dsDNA, one strand shown. Summed up:
as §1

The target in a further assay is T2, SPIC (Homo sapiens, UniProt Q8N5J4 1-248).
T2 sequence: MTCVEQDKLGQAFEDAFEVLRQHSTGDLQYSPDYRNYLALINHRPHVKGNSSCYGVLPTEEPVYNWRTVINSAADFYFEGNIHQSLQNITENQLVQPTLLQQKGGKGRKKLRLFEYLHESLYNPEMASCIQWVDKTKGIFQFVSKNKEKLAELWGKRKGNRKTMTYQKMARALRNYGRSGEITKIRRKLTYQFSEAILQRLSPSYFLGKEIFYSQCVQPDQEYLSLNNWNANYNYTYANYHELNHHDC
The settings on record: protein: recombinant; tags: N-terminal GST; dsDNA, one strand shown. An outline of the steps: as §1

Another assay has as its target ELF4 (Homo sapiens, UniProt Q99607 1-663). The settings on record: protein: recombinant; tags: N-terminal GST; dsDNA, one strand shown. Summed up:
as §1

In a further assay the target is T3, ELK4 (Homo sapiens, UniProt P28324-2 1-405).
T3 sequence: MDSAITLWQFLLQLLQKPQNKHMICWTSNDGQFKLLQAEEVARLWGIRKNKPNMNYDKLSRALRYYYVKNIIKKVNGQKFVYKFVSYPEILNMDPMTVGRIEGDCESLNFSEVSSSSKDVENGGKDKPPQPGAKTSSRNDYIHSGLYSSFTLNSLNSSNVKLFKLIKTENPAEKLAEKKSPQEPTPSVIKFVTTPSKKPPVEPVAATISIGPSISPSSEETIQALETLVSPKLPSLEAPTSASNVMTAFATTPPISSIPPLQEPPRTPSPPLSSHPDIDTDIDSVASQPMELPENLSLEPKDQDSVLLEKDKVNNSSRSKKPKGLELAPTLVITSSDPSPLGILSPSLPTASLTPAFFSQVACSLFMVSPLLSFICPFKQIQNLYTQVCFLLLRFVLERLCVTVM
Conditions: protein: recombinant; tags: N-terminal GST; dsDNA, one strand shown. An outline of the steps:
as §1

The target of another assay is T4, ETV2 (Homo sapiens, UniProt O00321 1-342).
T4 sequence: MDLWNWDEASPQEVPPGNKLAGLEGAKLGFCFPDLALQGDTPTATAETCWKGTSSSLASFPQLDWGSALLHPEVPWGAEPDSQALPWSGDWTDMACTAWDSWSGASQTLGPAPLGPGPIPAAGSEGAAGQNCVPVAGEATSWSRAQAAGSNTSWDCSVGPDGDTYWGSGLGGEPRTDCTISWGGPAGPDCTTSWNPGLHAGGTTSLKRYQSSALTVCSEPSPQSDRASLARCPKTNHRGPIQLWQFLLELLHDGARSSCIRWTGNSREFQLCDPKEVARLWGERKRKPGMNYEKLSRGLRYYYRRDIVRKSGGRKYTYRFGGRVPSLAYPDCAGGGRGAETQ
The settings on record: protein: recombinant; tags: N-terminal GST; dsDNA, one strand shown. An outline of the steps: as §1

The target of a further assay is T5, ELF3 (Homo sapiens, UniProt P78545 1-371).
T5 sequence: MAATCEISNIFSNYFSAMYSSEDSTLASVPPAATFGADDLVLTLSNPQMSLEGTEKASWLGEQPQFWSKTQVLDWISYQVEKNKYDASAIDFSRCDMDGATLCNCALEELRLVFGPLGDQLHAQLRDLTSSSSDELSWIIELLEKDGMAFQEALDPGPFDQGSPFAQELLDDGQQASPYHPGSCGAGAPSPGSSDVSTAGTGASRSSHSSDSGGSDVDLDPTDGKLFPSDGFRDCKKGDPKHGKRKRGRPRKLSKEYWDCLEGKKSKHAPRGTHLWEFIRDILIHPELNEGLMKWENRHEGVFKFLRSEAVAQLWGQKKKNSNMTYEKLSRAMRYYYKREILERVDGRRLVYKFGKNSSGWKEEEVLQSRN
Conditions: protein: recombinant; tags: N-terminal GST; dsDNA, one strand shown. An outline of the steps:
as §1

For a further assay, the target named is CRX (Homo sapiens, UniProt O43186 1-299). Conditions: protein: recombinant; tags: N-terminal GST; dsDNA, one strand shown. Summed up: as §1
Chain of CRX (O43186 whole entry): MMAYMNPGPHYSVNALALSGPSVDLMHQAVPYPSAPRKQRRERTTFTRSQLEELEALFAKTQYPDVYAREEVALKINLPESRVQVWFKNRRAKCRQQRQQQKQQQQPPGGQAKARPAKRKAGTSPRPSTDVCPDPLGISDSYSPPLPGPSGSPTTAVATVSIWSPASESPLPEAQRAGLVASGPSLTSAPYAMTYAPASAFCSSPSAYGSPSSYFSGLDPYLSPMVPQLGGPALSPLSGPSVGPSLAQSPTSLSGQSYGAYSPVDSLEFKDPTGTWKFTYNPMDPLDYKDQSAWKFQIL
In a further assay the target is ETV1 (Homo sapiens, UniProt P50549 1-477). Conditions: protein: recombinant; tags: N-terminal GST; dsDNA, one strand shown. An outline of the steps: as §1
Chain of ETV1 (P50549 whole entry): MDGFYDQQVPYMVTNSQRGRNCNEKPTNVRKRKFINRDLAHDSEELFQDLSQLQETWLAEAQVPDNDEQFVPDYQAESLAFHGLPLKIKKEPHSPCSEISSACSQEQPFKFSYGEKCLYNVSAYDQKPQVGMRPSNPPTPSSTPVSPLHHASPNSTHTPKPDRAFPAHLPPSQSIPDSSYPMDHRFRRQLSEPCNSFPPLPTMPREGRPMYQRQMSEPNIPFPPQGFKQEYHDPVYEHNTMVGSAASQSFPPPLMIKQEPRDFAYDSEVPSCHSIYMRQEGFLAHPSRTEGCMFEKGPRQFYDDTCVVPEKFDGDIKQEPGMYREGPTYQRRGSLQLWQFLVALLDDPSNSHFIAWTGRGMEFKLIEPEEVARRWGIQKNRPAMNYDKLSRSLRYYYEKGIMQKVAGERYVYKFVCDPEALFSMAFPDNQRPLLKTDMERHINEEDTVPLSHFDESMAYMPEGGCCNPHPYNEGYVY
A further assay has as its target T6, ERF (Homo sapiens, UniProt P50548 1-548).
T6 sequence: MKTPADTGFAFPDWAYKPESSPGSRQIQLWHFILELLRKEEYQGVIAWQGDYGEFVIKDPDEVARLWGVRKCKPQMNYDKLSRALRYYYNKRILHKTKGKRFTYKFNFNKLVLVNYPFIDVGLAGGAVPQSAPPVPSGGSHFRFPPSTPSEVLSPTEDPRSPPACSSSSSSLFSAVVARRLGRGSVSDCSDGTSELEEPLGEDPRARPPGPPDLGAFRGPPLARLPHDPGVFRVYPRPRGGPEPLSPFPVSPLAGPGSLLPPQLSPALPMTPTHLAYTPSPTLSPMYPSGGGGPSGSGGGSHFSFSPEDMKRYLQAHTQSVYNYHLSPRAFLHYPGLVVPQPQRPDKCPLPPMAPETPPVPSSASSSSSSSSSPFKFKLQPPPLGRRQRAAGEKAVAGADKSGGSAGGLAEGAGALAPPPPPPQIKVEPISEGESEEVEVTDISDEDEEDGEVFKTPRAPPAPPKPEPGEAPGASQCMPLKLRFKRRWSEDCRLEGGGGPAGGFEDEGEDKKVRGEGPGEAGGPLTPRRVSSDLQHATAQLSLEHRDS
The settings on record: protein: recombinant; tags: N-terminal GST; dsDNA, one strand shown. Summed up:
as §1

A further assay deals with T7, ETV3L (Homo sapiens, UniProt Q6ZN32 1-361).
T7 sequence: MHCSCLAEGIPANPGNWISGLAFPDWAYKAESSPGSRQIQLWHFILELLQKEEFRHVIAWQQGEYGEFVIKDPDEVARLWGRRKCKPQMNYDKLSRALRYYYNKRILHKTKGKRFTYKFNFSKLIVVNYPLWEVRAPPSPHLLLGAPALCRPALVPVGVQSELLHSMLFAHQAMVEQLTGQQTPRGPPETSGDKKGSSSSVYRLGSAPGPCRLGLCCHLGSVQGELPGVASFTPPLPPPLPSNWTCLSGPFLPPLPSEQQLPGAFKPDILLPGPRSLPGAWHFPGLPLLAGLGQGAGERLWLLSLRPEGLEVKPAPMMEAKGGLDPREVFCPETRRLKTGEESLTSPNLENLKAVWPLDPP
Conditions: protein: recombinant; tags: N-terminal GST; dsDNA, one strand shown. An outline of the steps: as §1

In another assay the target is T8, ETS2 (Homo sapiens, UniProt P15036 1-469).
T8 sequence: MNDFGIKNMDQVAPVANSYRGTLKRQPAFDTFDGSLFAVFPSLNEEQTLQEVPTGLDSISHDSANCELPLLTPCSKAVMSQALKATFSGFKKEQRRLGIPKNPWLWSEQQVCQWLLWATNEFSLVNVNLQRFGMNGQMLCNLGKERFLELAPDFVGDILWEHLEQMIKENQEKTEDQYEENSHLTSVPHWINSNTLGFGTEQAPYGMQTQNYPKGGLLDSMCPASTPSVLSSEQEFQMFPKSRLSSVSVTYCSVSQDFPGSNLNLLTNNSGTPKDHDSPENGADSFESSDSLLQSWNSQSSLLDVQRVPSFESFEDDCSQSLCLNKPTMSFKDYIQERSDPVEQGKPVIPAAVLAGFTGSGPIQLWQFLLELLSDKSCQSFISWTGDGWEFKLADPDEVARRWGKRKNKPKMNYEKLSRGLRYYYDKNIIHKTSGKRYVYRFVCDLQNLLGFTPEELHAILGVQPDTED
The settings on record: protein: recombinant; tags: N-terminal GST; dsDNA, one strand shown. Summed up:
as §1

In the next assay the target is T9, SPDEF (Homo sapiens, UniProt O95238 1-335).
T9 sequence: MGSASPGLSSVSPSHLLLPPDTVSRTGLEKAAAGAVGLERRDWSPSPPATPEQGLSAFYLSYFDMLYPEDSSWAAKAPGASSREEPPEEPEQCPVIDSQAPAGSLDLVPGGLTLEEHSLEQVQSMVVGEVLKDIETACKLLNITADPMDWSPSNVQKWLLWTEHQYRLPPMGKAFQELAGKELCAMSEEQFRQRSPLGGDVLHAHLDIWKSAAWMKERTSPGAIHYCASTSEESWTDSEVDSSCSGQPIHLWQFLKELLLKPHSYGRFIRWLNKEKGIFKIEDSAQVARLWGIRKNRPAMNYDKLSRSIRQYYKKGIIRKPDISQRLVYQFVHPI
The settings on record: protein: recombinant; tags: N-terminal GST; dsDNA, one strand shown. An outline of the steps:
as §1

The target of the next assay is T10, ETV7 (Homo sapiens, UniProt Q9Y603 1-341).
T10 sequence: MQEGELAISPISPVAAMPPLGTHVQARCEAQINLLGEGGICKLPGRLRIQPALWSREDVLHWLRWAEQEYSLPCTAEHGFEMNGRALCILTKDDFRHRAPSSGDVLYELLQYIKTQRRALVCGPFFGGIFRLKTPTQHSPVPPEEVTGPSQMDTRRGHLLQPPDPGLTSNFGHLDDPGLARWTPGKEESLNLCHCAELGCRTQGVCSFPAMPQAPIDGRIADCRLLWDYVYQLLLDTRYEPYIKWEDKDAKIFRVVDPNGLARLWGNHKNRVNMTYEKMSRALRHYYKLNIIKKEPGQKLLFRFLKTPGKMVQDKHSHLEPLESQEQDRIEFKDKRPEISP
The settings on record: protein: recombinant; tags: N-terminal GST; dsDNA, one strand shown. An outline of the steps:
as §1

In the next assay the target is T11, ELF5 (Homo sapiens, UniProt Q9UKW6-2 1-255).
T11 sequence: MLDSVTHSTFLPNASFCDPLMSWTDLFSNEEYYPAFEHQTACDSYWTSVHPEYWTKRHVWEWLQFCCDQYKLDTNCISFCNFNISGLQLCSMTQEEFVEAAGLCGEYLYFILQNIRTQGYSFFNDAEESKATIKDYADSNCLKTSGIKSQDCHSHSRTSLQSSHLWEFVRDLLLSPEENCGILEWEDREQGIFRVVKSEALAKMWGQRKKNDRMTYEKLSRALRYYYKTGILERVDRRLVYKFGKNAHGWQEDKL
The settings on record: protein: recombinant; tags: N-terminal GST; dsDNA, one strand shown. An outline of the steps: as §1

For another assay, the target named is T12, ETV3 (Homo sapiens, UniProt P41162-2 1-143).
T12 sequence: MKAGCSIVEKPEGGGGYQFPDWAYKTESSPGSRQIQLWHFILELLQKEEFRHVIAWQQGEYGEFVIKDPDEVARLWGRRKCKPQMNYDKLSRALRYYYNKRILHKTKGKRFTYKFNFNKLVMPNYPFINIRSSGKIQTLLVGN
Conditions: protein: recombinant; tags: N-terminal GST; dsDNA, one strand shown. Summed up:
as §1

For a further assay, the target named is ETV6 (Homo sapiens, UniProt P41212 1-452). The settings on record: protein: recombinant; tags: N-terminal GST; dsDNA, one strand shown. Summed up: as §1
Chain of ETV6 (P41212 whole entry): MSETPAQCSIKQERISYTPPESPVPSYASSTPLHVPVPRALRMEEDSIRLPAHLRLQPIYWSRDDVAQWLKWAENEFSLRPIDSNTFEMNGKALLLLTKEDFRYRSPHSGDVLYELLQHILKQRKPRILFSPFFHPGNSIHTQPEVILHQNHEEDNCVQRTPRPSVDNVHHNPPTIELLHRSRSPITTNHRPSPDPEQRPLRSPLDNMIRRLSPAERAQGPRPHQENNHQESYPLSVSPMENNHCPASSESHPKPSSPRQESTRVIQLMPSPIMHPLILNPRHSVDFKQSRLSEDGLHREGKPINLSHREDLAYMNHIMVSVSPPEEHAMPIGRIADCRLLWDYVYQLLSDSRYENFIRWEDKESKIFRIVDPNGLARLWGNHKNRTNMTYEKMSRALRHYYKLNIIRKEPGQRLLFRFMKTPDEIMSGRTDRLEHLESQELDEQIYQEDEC

The record followed here is publication PMC7862700, “An all-to-all approach to the identification of sequence-specific readers for epigenetic DNA modifications on cytosine”.

Chain of ELF4 (Q99607 whole entry): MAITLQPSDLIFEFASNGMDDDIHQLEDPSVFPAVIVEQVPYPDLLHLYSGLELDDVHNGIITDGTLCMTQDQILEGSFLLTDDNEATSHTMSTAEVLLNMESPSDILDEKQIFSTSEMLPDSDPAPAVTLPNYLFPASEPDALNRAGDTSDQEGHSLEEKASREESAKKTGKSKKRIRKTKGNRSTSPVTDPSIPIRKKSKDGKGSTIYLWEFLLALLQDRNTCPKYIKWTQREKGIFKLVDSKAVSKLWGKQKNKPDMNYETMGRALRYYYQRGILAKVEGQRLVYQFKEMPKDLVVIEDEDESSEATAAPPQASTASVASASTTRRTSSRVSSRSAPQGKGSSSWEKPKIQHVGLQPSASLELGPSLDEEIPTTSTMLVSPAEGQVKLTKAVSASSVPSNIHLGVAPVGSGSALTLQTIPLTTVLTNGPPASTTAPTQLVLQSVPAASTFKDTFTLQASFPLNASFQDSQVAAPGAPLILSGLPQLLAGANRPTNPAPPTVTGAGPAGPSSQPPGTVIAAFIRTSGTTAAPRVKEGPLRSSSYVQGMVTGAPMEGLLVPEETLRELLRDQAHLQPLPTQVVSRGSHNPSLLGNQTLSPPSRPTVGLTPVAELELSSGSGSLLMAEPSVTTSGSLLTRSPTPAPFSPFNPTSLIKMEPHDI
Chain of ETV5 (P41161 whole entry): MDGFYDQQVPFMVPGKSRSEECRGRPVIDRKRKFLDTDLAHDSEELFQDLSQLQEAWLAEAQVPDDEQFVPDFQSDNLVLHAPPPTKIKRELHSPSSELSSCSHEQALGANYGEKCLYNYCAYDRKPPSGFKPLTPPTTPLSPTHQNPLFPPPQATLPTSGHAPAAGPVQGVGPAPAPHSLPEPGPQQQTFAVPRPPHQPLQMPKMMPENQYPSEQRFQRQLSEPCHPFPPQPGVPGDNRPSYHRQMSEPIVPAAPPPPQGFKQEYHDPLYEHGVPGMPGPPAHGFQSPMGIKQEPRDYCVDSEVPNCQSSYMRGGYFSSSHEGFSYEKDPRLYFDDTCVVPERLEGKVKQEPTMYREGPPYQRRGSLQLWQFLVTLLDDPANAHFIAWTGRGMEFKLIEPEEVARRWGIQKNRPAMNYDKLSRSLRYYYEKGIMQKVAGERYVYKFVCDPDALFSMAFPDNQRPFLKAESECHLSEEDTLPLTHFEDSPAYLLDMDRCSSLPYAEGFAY
Chain of HSF1 (Q00613 whole entry): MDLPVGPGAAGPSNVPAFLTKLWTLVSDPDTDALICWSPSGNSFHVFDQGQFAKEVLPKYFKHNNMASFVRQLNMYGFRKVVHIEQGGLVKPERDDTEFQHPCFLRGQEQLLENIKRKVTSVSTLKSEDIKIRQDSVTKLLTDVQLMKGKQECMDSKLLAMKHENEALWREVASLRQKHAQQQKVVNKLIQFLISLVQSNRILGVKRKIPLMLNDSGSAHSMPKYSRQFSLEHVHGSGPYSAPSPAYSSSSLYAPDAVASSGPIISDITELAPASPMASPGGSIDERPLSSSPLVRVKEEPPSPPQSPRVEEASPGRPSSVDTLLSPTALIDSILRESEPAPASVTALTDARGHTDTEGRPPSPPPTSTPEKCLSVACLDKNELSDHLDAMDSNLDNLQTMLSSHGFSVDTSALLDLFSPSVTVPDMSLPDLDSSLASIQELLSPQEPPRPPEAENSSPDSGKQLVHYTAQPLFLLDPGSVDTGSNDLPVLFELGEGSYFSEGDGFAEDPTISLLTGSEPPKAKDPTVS

Regarding CCGATA, the binding signal was 1.14 fold enrichment (6-mer frequency, TF over GST control) with FEV; 1.15 fold enrichment (6-mer frequency, TF over GST control) with ETV5; 1.16 fold enrichment (6-mer frequency, TF over GST control) in the assay with HSF1; 1.2 fold enrichment (6-mer frequency, TF over GST control) in the assay with SPIC; 1.2 fold enrichment (6-mer frequency, TF over GST control) with ELF4; 1.08 fold enrichment (6-mer frequency, TF over GST control) in the assay with ELK4. Further, the binding signal with ETV2 was 1.25 fold enrichment (6-mer frequency, TF over GST control); with ELF3, 1.05 fold enrichment (6-mer frequency, TF over GST control); with CRX it was 1.27 fold enrichment (6-mer frequency, TF over GST control); in the assay with ETV1, 1.16 fold enrichment (6-mer frequency, TF over GST control); in the assay with ERF, 1.13 fold enrichment (6-mer frequency, TF over GST control); in the assay with ETV3L it was 1.05 fold enrichment (6-mer frequency, TF over GST control). Further, the binding signal with ETS2 was 1.16 fold enrichment (6-mer frequency, TF over GST control); in the assay with SPDEF, 1.05 fold enrichment (6-mer frequency, TF over GST control); in the assay with ETV7 it was 1.06 fold enrichment (6-mer frequency, TF over GST control); with ELF5 it was 1.1 fold enrichment (6-mer frequency, TF over GST control); with ETV3 it was 1.14 fold enrichment (6-mer frequency, TF over GST control); with ETV6, 1.12 fold enrichment (6-mer frequency, TF over GST control).
